Assay results taken from PubChem BioAssay AID1159580 (chemical genetic matrix, 2015).
Several values for one entry are separate records, joined by “and”; a condition that tells them apart may be missing. Equal values may be shown once. The campaign covered roughly 5,500 compounds. About 2,000 (36%) were called active. Roughly 18% stayed inconclusive and do not appear here. No stated cut-off is given here; in the data, active means normalized growth mostly below about 0.91 (no sharp cut-off); inconclusive means no clear call, values can overlap the other calls; inactive means mostly above about 0.92. The list shows a part of the results.

Assay: chemical genetic growth profiling, strain panel (AID 1159580);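 further: tested at 20 µM; growth read once vehicle control cultures reached saturation at 30 °C; 1 = growth at the plate median or of vehicle wells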
Conditions: S. cerevisiae deletion strains, growth OD

Measured: normalized growth

C=CC(C1=CC(=O)C(OC)=CC1=O)c1ccc(OC)cc1 (stereo unspecified)
inactive: locus YAL013W, strain DEP1, stronger effect = lower value 0.956 | locus YBR021W, strain FUR4, stronger effect = lower value 0.957 | locus YBR171W, strain sec66, stronger effect = lower value 0.983 | locus YBR229C, strain ROT2, stronger effect = lower value 0.968 | locus YCL029C, strain bik1, stronger effect = lower value 0.917 | locus YCL061C, strain MRC1, stronger effect = lower value 0.981 | locus YCR088W, strain abp1, stronger effect = lower value 0.983 | locus YDL005C, strain med2, stronger effect = lower value 1.01 | locus YDL035C, strain GPR1, stronger effect = lower value 0.896 | locus YDL040C, strain nat1, stronger effect = lower value 0.975 | locus YDL074C, strain BRE1, stronger effect = lower value 0.827 | locus YDL101C, strain DUN1, stronger effect = lower value 0.939 | locus YDL134C, strain PPH21, stronger effect = lower value 0.961 | locus YDL185W, strain tfp1, stronger effect = lower value 0.976 | locus YDR001C, strain nth1, stronger effect = lower value 0.982 | locus YDR150W, strain NUM1, stronger effect = lower value 0.985 | locus YDR297W, strain sur2, stronger effect = lower value 0.934 | locus YDR334W, strain swr1, stronger effect = lower value 0.918 | locus YDR335W, strain msn5, stronger effect = lower value 0.94 | locus YEL037C, strain rad23, stronger effect = lower value 0.946 | locus YEL061C, strain CIN8, stronger effect = lower value 0.982 | locus YER110C, stronger effect = lower value 0.905 | locus YER111C, strain swi4, stronger effect = lower value 0.984 | locus YER155C, strain BEM2, stronger effect = lower value 0.973 | locus YGL078C, strain dbp3, stronger effect = lower value 0.978 | locus YGL167C, strain pmr1, stronger effect = lower value 0.978 | locus YGL227W, strain vid30, stronger effect = lower value 0.993 | locus YGL248W, strain PDE1, stronger effect = lower value 0.948 | locus YGR078C, strain PAC10, stronger effect = lower value 0.875 | locus YGR229C, strain SMI1, stronger effect = lower value 0.812 | locus YGR252W, strain gcn5, stronger effect = lower value 0.77 | locus YHR027C, strain rpn1, stronger effect = lower value 0.948 | locus YHR030C, strain SLT2, stronger effect = lower value 0.957 and 1 | locus YHR079C, strain IRE1, stronger effect = lower value 1.03 | locus YHR094C, strain hxt1, stronger effect = lower value 0.947 | locus YHR129C, strain ARP1, stronger effect = lower value 0.939 | locus YIL066C, strain RNR3, stronger effect = lower value 0.879 | locus YIL073C, strain SPO22, stronger effect = lower value 0.929 | locus YIL125W, strain kgd1, stronger effect = lower value 0.952 | locus YJL092W, strain hpr5, stronger effect = lower value 0.948 | locus YJL095W, strain BCK1, stronger effect = lower value 0.894 and 1.04 | locus YJL115W, strain asf1, stronger effect = lower value 0.973 | locus YJL134W, strain LCB3, stronger effect = lower value 0.967 | locus YJL154C, strain vps35, stronger effect = lower value 0.96 | locus YJL168C, strain set2, stronger effect = lower value 0.947 | locus YJL187C, strain SWE1 (second series), stronger effect = lower value 0.933
active: locus YAL021C, strain ccr4, stronger effect = lower value 0.873 | locus YAL026C, strain drs2, stronger effect = lower value 0.765 | locus YAL030W, strain snc1, stronger effect = lower value 0.893 | locus YBL061C, strain skt5, stronger effect = lower value 0.872 | locus YBR009C, strain hhf1, stronger effect = lower value 0.661 | locus YBR023C, strain chs3, stronger effect = lower value 0.853 | locus YBR231C, strain swc5, stronger effect = lower value 0.854 | locus YBR279W, strain paf1, stronger effect = lower value 0.883 | locus YCL011C, strain gbp2, stronger effect = lower value 0.857 | locus YCL016C, strain dcc1, stronger effect = lower value 0.81 | locus YCL069W, strain vba3, stronger effect = lower value 0.911 | locus YDL192W, strain arf1, stronger effect = lower value 0.871 | locus YDR069C, strain doa4, stronger effect = lower value 0.889 | locus YDR101C, strain arx1, stronger effect = lower value 0.906 | locus YDR137W, strain rgp1, stronger effect = lower value 0.596 | locus YDR159W, strain sac3, stronger effect = lower value 0.813 | locus YDR162C, strain NBP2, stronger effect = lower value 0.801 | locus YDR195W, strain ref2 1.16 [resistant] | locus YDR318W, strain mcm21, stronger effect = lower value 0.843 | locus YDR388W, stronger effect = lower value 0.601 | locus YDR392W, strain spt3, stronger effect = lower value 0.23 | locus YDR502C, strain sam2, stronger effect = lower value 0.893 | locus YEL003W, strain gim4, stronger effect = lower value 0.803 | locus YEL061C, strain CIN8 (second series), stronger effect = lower value 0.876 | locus YER015W, strain faa2, stronger effect = lower value 0.906 | locus YER016W, strain bim1, stronger effect = lower value 0.912 | locus YER155C, strain BEM2 (second series), stronger effect = lower value 0.476 | locus YER167W, strain BCK2, stronger effect = lower value 0.829 | locus YFR010W, strain ubp6, stronger effect = lower value 0.887 | locus YGL086W, strain mad1, stronger effect = lower value 0.87 | locus YGL173C, strain kem1, stronger effect = lower value 0.853 | locus YGL240W, strain doc1, stronger effect = lower value 0.743 | locus YGL253W, strain hxk2, stronger effect = lower value 0.813 | locus YGR135W, strain pre9, stronger effect = lower value 0.856 | locus YHR013C, strain ard1, stronger effect = lower value 0.6 | locus YHR079C, strain IRE1 (second series), stronger effect = lower value 0.893 | locus YHR142W, strain chs7, stronger effect = lower value 0.637 | locus YHR200W, strain rpn10, stronger effect = lower value 0.907 | locus YIR030C, strain dcg1, stronger effect = lower value 0.882 | locus YJL095W, strain BCK1 (second series), stronger effect = lower value 0.809 | locus YJL129C, strain trk1, stronger effect = lower value 0.868 | locus YJL164C, strain tpk1, stronger effect = lower value 0.759 | locus YJL166W, strain qcr8, stronger effect = lower value 0.588 | locus YJL187C, strain SWE1, stronger effect = lower value 0.841 | locus YJR043C, strain POL32, stronger effect = lower value 0.832
